Only some compounds are listed: those with a hit (about 9.8% of all), similar ones and a draw of the others.
HPGD inh = inhibitors of human 15-hydroxyprostaglandin dehydrogenase (HPGD). purified HPGD, NADH fluorescence kinetic, PGE2 substrate. AID 894. Potency, µM, hits mostly inhibitors. hit rate 4.3% among 150,000. P15428; active = well fitted inhibition curve with a large enough effect, not every such curve was filed as active; inconclusive = small, poorly fitted or top-dose-only effect, or another doubt; inactive = no such curve, though single readings can be large or run the other way
Target sequence (P15428 whole entry, looked up): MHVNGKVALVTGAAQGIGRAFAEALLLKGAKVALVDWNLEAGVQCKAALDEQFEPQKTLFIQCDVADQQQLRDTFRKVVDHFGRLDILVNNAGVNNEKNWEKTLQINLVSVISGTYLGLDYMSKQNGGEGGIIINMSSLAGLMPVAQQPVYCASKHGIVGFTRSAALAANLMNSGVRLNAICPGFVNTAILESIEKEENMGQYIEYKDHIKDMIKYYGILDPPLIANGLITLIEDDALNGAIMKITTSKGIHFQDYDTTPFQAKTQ
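20 nM HPGD preincubated 15 min at room temperature with compound in 50 mM Tris-HCl pH 8, 0.01% Tween 20. Started with 1 mM NAD+ and 30 uM prostaglandin E2; NADH fluorescence (360/450 nm) read 5 times over 30-s intervals, last minus first.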
HTT ATP protect = Huntington cell model cytoprotection by ATP luminescence; hit rate 0.14% among 230,000; PC12 HTT-Q103 induced, cytoprotection, ATP luminescence, 40 h; Potency, µM (titrated, usually from 56.4 µM), actives largely listed as activators; note: nearly all actives have a fitted effect of over 45% in size
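Compounds added alongside 100 nM tebufenozide, which induces toxic Q103 huntingtin exon 1-GFP in stable PC12 cells; surviving cells quantified by luminescent ATP measurement. Medium: phenol red-free DMEM, 5% equine and 5% calf serum.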
KDM4E inh = JMJD2E (human) inhibition; B2RXH2; JMJD2E catalytic domain, FDH-coupled NADH fluorescence (FDH is formaldehyde dehydrogenase); Potency, µM (titrated, usually from 57.1 µM), actives largely listed as inhibitors; hit rate 1.6% among 230,000; active = well fitted inhibition curve with a large enough effect, not every such curve was filed as active; inconclusive = small, poorly fitted or top-dose-only effect, or another doubt; inactive = no such curve, though single readings can be large or run the other way; note: nearly all actives have a fitted effect of over 50% in size
Target sequence (B2RXH2 1-337 limits assumed): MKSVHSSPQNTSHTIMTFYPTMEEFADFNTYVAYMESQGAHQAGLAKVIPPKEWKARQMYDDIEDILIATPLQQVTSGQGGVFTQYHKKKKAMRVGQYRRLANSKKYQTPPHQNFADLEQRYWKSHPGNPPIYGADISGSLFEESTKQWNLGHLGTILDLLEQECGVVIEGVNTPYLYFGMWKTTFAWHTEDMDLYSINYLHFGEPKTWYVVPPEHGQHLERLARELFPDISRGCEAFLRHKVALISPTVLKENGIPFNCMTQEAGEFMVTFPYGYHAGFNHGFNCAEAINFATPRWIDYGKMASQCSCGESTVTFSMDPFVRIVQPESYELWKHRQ
ALDH1A1 inh = ALDH1A1 (human) enzyme inhibition | Potency, µM (highest dose often 75.3 µM), hits mostly inhibitors | P00352 | AID 1030 | Purified ALDH1A1, NADH fluorescence, propionaldehyde substrate | hit rate 7.3% among 220,000; active = well fitted inhibition curve with a large enough effect, not every such curve was filed as active; inconclusive = small, poorly fitted or top-dose-only effect, or another doubt; inactive = no such curve, though single readings can be large or run the other way
CBFb RUNX1 block = inhibitors of human CBF-beta and RUNX1 interaction | 230,000 tested, under 10 active | AlphaScreen CBFb-His/RUNX1-biotin binding, biochemical | Q01196+Q13951 | Potency, µM (series often up to 59.8 µM), usual class: inhibitors
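AlphaScreen binding: CBFb-His and RUNX1-biotin (30 nM each) preincubated 20 min, compound added for 15 min, then nickel and streptavidin beads for 90 min, all at room temperature. Disruption of the interaction by any mechanism counts as activity.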
HTT aggregate = mutant huntingtin aggregation inhibition | PC12 HttQ103-GFP aggregates, Acumen cytometry, 40 h | Potency, µM (titrated, usually from 46.1 µM), most hits filed as inhibitors | hit rate 1.1% among 220,000; note: nearly all actives have a fitted effect of over 60% in size
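Using laser scanning cytometry, GFP-positive aggregates were counted after lysis of PC12 cells induced with 100 nM tebufenozide to express HTT exon 1 Q103–GFP. Compounds were tested in titration.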
Numbers stand for hits; – = inactive; ? = inconclusive; · = not tested or not shown; [ ] = dose if it differs, or a comment. Unless noted, calls come from the whole dose curve; as a rule, active = well fitted curve in the direction sought with a large enough effect; inconclusive = small, poorly fitted or top-dose-only effect, or another doubt; inactive = no such curve, though single readings can be large; an effect the other way counts as inactive or inconclusive.

SMILES | HPGD inh | HTT ATP protect | KDM4E inh | ALDH1A1 inh | CBFb RUNX1 block | HTT aggregate
O=C(c1ccncc1)N1CCC2(CC1)CCN(c1ccncc1)CC2 | – | ? | · | – | · | ·
CCOC(=O)C(CSCC(=O)c1ccc(Cl)cc1Cl)NC(=O)OC(C)(C)C (stereo unspecified) | ? | – | ? | 7.94µM | – | –
CCN(CC)c1ccc(/C=C(/C#N)C(=O)NCc2ccccc2)o1 | 16µM | –[10 µM] | ? | 2.8µM | – | ?
Cc1c(Cl)cccc1NC(=O)CSC(N)=O | · | – | – | ? | – | –[9.22 µM]
CCCCCCCCC[n+]1cccc2c3ccccc3ccc21 | ? | – | ? | ? | – | 2.51µM
O=C(O/N=C1\CCCCC1c1ccc([N+](=O)[O-])cc1[N+](=O)[O-])c1c(F)cccc1F (stereo unspecified) | – | – | ? | 18µM | ? | –
CC(C)(C)N=C1NN=C(c2cc3ccccc3o2)CS1 | · | –[10 µM] | ? | 22µM | – | –
COc1ccc(C(=O)/C(C#N)=N/Nc2ccccc2[N+](=O)[O-])cc1 | – | –[10 µM] | – | – | – | ?
COc1ccccc1/C=C/C(=O)Nc1cccc(S(=O)(=O)NC2=NCCCCC2)c1 | · | – | ? | – | – | –
CC1CN(c2nc3ccccc3nc2C(C#N)C(=O)NCc2ccc3c(c2)OCO3)CC(C)O1 (stereo unspecified) | – | – | – | ? | – | –
O=C(CN1CCSCC1)N1CCc2[nH]c3ccc(Br)cc3c2C1 | – | –[10 µM] | – | 15µM | – | –
COc1ccc(/C=N/OCC(=O)N2CCCC2)c(OC)c1 | · | – | – | – | – | –
Cc1ccc(N/N=C(/Sc2nnnn2-c2ccccc2)C(=O)c2ccccc2)cc1 | – | · | – | 3.2µM | – | –
CCc1[nH]nc(C(=O)N2CCCC(CCC(=O)N3CCN(c4ccccn4)CC3)C2)c1C (stereo unspecified) | · | –[10 µM] | – | ? | – | –[9.22 µM]
O=C(O)CC/C(=N\Nc1ccc([N+](=O)[O-])cc1)c1ccccc1 | · | –[10 µM] | – | ? | – | –[9.22 µM]
CCOc1cc2[nH]c(=S)n(CCCN3CCOCC3)c(=O)c2cc1OCC | – | –[0.074 µM] | – | – | – | –
Cc1nc2nc(SCC(=O)N3CCOCC3)nn2c(C)c1Cc1c(F)cccc1Cl | 8.91µM | –[1.9 µM] | ? | ? | – | –
CN(Cc1ccccc1)c1nc(-c2ccc([N+](=O)[O-])cc2)nc2ccccc12 | – | – | – | – | – | –
COc1ccc(OC)c(C(=O)CN2CCN(S(=O)(=O)c3ccc(Br)cc3)CC2)c1 | – | – | ? | 1.6µM | – | ?
Cc1ccc(C(=S)N2CCN(Cc3ccccc3)CC2)s1 | · | · | – | 14.1µM | – | –
COc1ccc(C2C=C(c3ccc(Br)s3)Nc3ncnn32)cc1OC (stereo unspecified) | – | –[10 µM] | ? | ? | – | 11.2µM
O=c1c[n+](CC[n+]2cc(=O)o[nH]2)[nH]o1 | – | –[10 µM] | · | –[13.5 µM] | · | ·
CC(C)Cn1nnnc1S(=O)(=O)Cc1ccccc1 | – | – | – | – | – | ·
O=C(c1cc2c(s1)CCCC2)N1CCN(Cc2ccc3c(c2)OCO3)CC1 | – | – | – | 14.1µM | – | –
Cc1ccc(C2C=NN(c3ccccc3)C2=O)cc1 (stereo unspecified) | · | –[10 µM] | – | – | – | –[9.22 µM]
SMILES | HPGD inh | HTT ATP protect | KDM4E inh | ALDH1A1 inh | CBFb RUNX1 block | HTT aggregate
COc1ccc(NC(=O)CCN2CCN(S(=O)(=O)c3ccc(OC)cc3)CC2)cc1 | · | ? | – | – | – | –
O=C(Nc1cccc(Cl)c1)Nc1nnc(-c2ccncc2)s1 | ? | –[10 µM] | ? | – | – | 12.6µM
COc1cc(OC)c(NS(=O)(=O)c2cc(C(=O)OCC(=O)NCC3CCCO3)ccc2OC)cc1Cl (stereo unspecified) | · | – | – | ? | – | –
O=C(O)c1ccccc1SC1CC(=O)N(C2CCCCC2)C1=O (stereo unspecified) | – | –[10 µM] | – | 0.63µM | – | –
O=C(Nc1ccc(O)cc1)c1ccc(C(=O)c2ccccc2)o1 | ? | –[0.074 µM] | ? | ? | – | ?
O=[N+]([O-])c1ccc(N/N=C/c2cccc(O)c2O)c(S(=O)(=O)N2CCOCC2)c1 | · | – | 14.1µM | – | – | ?
COc1ccc(CCNC(=O)C/C(C)=N/NC(=O)C(c2ccccc2)c2ccccc2)cc1OC | · | –[10 µM] | – | · | – | –[9.22 µM]
O=C(Cn1cnc2ccccc21)OCC(=O)N1CCc2ccccc2C1 | – | – | – | 28.2µM | – | –
Cc1cc(NC(=O)Nc2cc(Cl)ccc2C)no1 | · | –[10 µM] | – | · | – | –[9.22 µM]
COc1cc2nccc(Oc3ccc(NC(=O)Nc4ccc(F)cc4F)c(F)c3)c2cc1OC | · | · | · | · | – | ·
COc1ccc(C(=O)CSc2nnc(-c3ccco3)c(-c3ccco3)n2)cc1 | · | · | ? | 4µM | · | ·
COc1ccc(NC(=O)/C(C#N)=C\c2cc(C)n(-c3ccc(Oc4ccc([N+](=O)[O-])cn4)cc3)c2C)cc1 | 28µM | – | – | – | – | –
COc1ccc(NS(=O)(=O)/C=C/c2ccccc2)cc1 | – | · | – | 2.5µM | – | –
Cc1ccc(Nc2nnns2)cc1 | 22µM | – | – | 2.5µM | – | –
C[C@H]1c2cccc(O)c2C(O)=C2C(=O)[C@]3(O)C(O)=C(C(N)=O)C(=O)C(N(C)C)[C@@H]3[C@@H](O)C21 (stereo partly specified) | ? | · | ? | ? | – | ·
COC(=O)c1ccccc1NC(=O)C1CC=CCC1C(=O)O (stereo unspecified) | – | –[10 µM] | ? | – | – | –
CN(C(=O)c1ccc2c(Cl)c3c(nc2c1)CCC3)c1ccccc1 | 4.5µM | · | – | ? | –[2.36 µM] | –
CCCN1CCC(=NNC(=O)c2ccc(Br)o2)CC1 | – | – | – | 13µM | – | –
O=C(/C=C/c1ccco1)NC(=S)Nc1ccc(N2CCCC2)cc1 | – | –[10 µM] | 11µM | ? | ? | –
COC(=O)[C@@H]1CC[C@H](C)[C@@H](c2ccc(C)cc2)N1C(=O)c1ccc(/C=N\OC[C@@H](O)[C@H]2O[C@H]3OC(C)(C)O[C@H]3[C@@H]2O)cc1 | · | –[10 µM] | · | –[13.5 µM] | –[13.1 µM] | ·
O=C(O)c1ccc(-n2nc(C(F)(F)F)c3c2-c2ccoc2CC3)cc1 | 22µM | –[0.074 µM] | ? | – | – | –
CC(=O)Oc1ccc2c(c1)O/C(=C\c1ccncc1)C2=O | · | –[10 µM] | – | · | – | –[9.22 µM]
O=C(CSc1nnc(-c2ccc(C(F)(F)F)cn2)o1)Nc1ccccc1Cl | · | –[10 µM] | – | – | – | –[9.22 µM]
CC1CCCN(Cc2csc(N)n2)C1 (stereo unspecified) | · | –[10 µM] | – | – | – | –
O=C(Cc1ccccc1Cl)Nc1cccnc1 | · | – | – | – | – | –
SMILES | HPGD inh | HTT ATP protect | KDM4E inh | ALDH1A1 inh | CBFb RUNX1 block | HTT aggregate
N#C/C(C(=O)N1CCCCC1)=C1/N=C(N)c2ccccc21 | 14µM | –[10 µM] | ? | ? | – | –
Cc1ccc(SCC(=O)c2c(C)nc3ccccn23)cc1 | · | – | – | ? | – | 14µM
COc1ccc(/C=N/NC(=O)c2ccco2)cc1OCc1ccccc1 | · | –[10 µM] | ? | · | – | –[9.22 µM]
COc1ccc(S(=O)(=O)N(CC(=O)Nc2ccc(S(=O)(=O)N3CCOCC3)cc2)c2ccccc2)cc1 | 3.5µM | –[10 µM] | – | ? | – | –
CCCCCCCCOc1ccc(C(=O)O)cc1 | – | – | · | – | – | ·
CNc1ccccc1C(C)(C)c1cc(C)[nH]n1 | · | – | – | – | – | –

Screening results deposited in PubChem by National Center for Advancing Translational Sciences (NCATS).
